# In PubChem BioAssay (Tox21):
# Several values for one entry are separate records, joined by “and”; a condition that tells them apart may be missing. Identical values can stand only once. Inconclusive results are not listed. Where a call stands in place of a potency, no number is given. Where a structure was tested more than once in an assay, its records may differ in their call. Activity calls are given as the source filed them. Calls come from the whole dose curve; as a rule, active = well fitted cell-killing curve with a large enough effect in the repeat runs; inconclusive = weak or mixed curves, or effect the other way; inactive = flat fitted curve, though single readings scatter.
# Assay: qHTS assay to identify small molecule agonists of the estrogen receptor beta (ER-beta) signaling pathway - cell viability counter screen (AID 1259380); note: nearly all actives have a fitted effect of over 30% in size
# Conditions: ER-beta-bla HEK293T viability, CellTiter-Glo luminescence, 16 h; series mostly up to 92.4 µM
# Method in brief: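 In this qHTS counter screen, HEK293T cells carrying an ER-beta/UAS beta-lactamase reporter, grown in 2% charcoal-stripped FBS, received compound for 16 hr; ATP-based CellTiter-Glo luminescence was then read after 30 min at room temperature.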
# Potency is the fitted concentration of half-maximal effect.
SMILES,Potency,"activity change, negative = cytotoxicity"
CC1COc2c(N3CCN(C)CC3)c(F)cc3c(=O)c(C(=O)O)cn1c23 (configuration not stated),inactive,–
CCc1ccc(C(c2ccc(CC)cc2)C(Cl)Cl)cc1,inactive,–
O=C(O)CP(=O)(O)O,inactive,–
CCn1cc(C(=O)O)c(=O)c2cc(F)c(N3CCNC(C)C3)c(F)c21 (configuration not stated),inactive,–
c1ccc2c(c1)-c1cccc3c1c-2cc1ccccc13,inactive,–
NC(N)=Nc1nc(CSCC/C(N)=N/S(N)(=O)=O)cs1,inactive,–
NCCO,inactive,–
CCCCCCCCCCCCCC[P+](CCCC)(CCCC)CCCC,17.1 µM (active) and 27.3 µM (active),–
O=C(O)c1cn(-c2ccc(F)cc2)c2cc(N3CCNCC3)c(F)cc2c1=O,inactive,–
CCCCC/C=C/CC1CC(=O)OC1=O (configuration not stated),inactive,–
CCCC(=O)c1ccccc1,inactive,–
Cc1cc(C2(c3cc(C)c(O)cc3C)OS(=O)(=O)c3ccccc32)c(C)cc1O,inactive,–
O=C(OCc1ccccc1)c1ccc(O)cc1,inactive,–
CCC(C)(Oc1ccc(C2(c3ccc(OC(C)(CC)C(=O)O)cc3)CCCCC2)cc1)C(=O)O (configuration not stated),inactive,–
CCc1cc(C(C)(C)C)c(O)c(C(C)(C)C)c1,inactive,–
CC(=O)CC(C)=O,inactive,–
NCCCCCC(=O)O,inactive,–
NNCCc1ccccc1,inactive,–
Nc1nc2ccccc2[nH]1,inactive,–

SMILES,Potency,"activity change, negative = cytotoxicity"
O=C(Oc1ccccc1)c1ccccc1O,inactive,–
CC(C)(c1ccccc1)c1ccc(Nc2ccc(C(C)(C)c3ccccc3)cc2)cc1,inactive,–
NC(N)=NC(=O)Cc1c(Cl)cccc1Cl,inactive,–
CC1=CC(=O)c2ccccc2C1=O,24.3 µM (active) and 26.6 µM (active),–
COc1cc(C(=S)N2CCOCC2)ccc1O,inactive,–
CCCNC(C)C(=O)Nc1ccccc1C (configuration not stated),inactive,–
CC(=O)O[C@]1(C(C)=O)CC[C@H]2[C@@H]3C[C@H](C)C4=CC(=O)CC[C@]4(C)[C@H]3CC[C@@]21C,inactive,–
NC(Cc1ccc(Cl)cc1)C(=O)O (configuration not stated),–,-2.17% [at 0.349 µM] (inactive)
O=C1CC2(CCCC2)CC(=O)N1CCCCN1CCN(c2ncccn2)CC1,4.86 µM (active),–
Cc1ccc(-c2cc(C(F)(F)F)nn2-c2ccc(S(N)(=O)=O)cc2)cc1,60.9 µM (active) and 34.4 µM (active) and inactive,–
CC(=O)CC(=O)Nc1ccc2[nH]c(=O)[nH]c2c1,inactive,–
c1ccc2cc3c(ccc4ccccc43)cc2c1,inactive,–
Cc1c(O)cccc1C(=O)N[C@@H](CSc1ccccc1)[C@H](O)CN1C[C@H]2CCCC[C@H]2C[C@H]1C(=O)NC(C)(C)C,23.7 µM (active) and 18.8 µM (active),–
O=C(O)c1cccc(C(=O)O)c1,inactive,–
CCN1CCCC1CNC(=O)c1cc(S(=O)(=O)CC)c(N)cc1OC (configuration not stated),inactive,–
CCC[C@H](N[C@@H](C)C(=O)N1[C@H](C(=O)O)C[C@@H]2CCCC[C@@H]21)C(=O)OCC,inactive,–
CCCCCCCCCCCCc1ccccc1O,30.2 µM (active) and 27.3 µM (active),–
CC(C)(C)NCC(O)c1cc(O)cc(O)c1 (configuration not stated),inactive,–
